Test results from the supplement of paper PMC8728848.
Only a selection was taken, and the strongest signals are over-represented in it overall.

What was measured:
Assay in all cases: glycan array binding signal (z-score within array); higher = stronger binding
Details in all cases: glycan notation: IUPAC condensed, linker removed
[1] = target: GlcNAc(a1-4)Gal(b1-4)GlcNAc
Method in brief: (§1)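 The Consortium for Functional Glycomics database supplied 3228 glycan arrays, of which those lacking an available protein sequence were dropped. The binding signal, a within-array Z-score, was averaged across arrays of the same protein sequence and across linkers. Negative scores can be read as non-binding.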

[2] = target: GlcNAc(a1-4)Gal(b1-4)GlcNAc(b1-3)Gal(b1-4)[Fuc(a1-3)]GlcNAc(b1-3)Gal(b1-4)[Fuc(a1-3)]GlcNAc
Method in brief: as §1

[3] = target: GlcNAc(b1-2)Man(a1-3)[GlcNAc(b1-2)Man(a1-6)]Man(b1-4)GlcNAc(b1-4)GlcNAc
Method in brief: as §1

[4] = target: GlcNAc(b1-2)[GlcNAc(b1-4)]Man(a1-3)[GlcNAc(b1-4)][GlcNAc(b1-2)[GlcNAc(b1-6)]Man(a1-6)]Man(b1-4)GlcNAc(b1-4)GlcNAc
Method in brief: as §1

[5] = target: GlcNAc(b1-3)Gal(b1-4)GlcNAc
Method in brief: as §1

[6] = target: GlcNAc(b1-3)Gal(b1-4)GlcNAc(b1-2)Man(a1-3)[GlcNAc(b1-3)Gal(b1-4)GlcNAc(b1-2)Man(a1-6)]Man(b1-4)GlcNAc(b1-4)GlcNAc
Method in brief: as §1

[7] = target: GlcNAc(b1-3)Gal(b1-4)GlcNAc(b1-3)GalNAc
Method in brief: as §1

[8] = target: GlcNAc(b1-3)Gal(b1-4)GlcNAc(b1-6)[GlcNAc(b1-3)]Gal(b1-4)GlcNAc
Method in brief: as §1

[9] = target: GlcNAc(b1-4)GlcNAc(b1-4)GlcNAc(b1-4)GlcNAc(b1-4)GlcNAc(b1-4)GlcNAc
Method in brief: as §1

[10] = target: GlcNAc6S(b1-3)Gal(b1-4)GlcNAc
Method in brief: as §1

[11] = target: Man(a1-2)Man(a1-3)Man
Method in brief: as §1

[12] = target: Man(a1-3)[Man(a1-6)]Man(a1-6)[Man(a1-3)]Man(b1-4)GlcNAc(b1-4)GlcNAc
Method in brief: as §1

[13] = target: Neu5Ac(a2-3)Gal(b1-3)GlcNAc(b1-2)Man
Method in brief: as §1

[14] = target: Neu5Ac(a2-3)Gal(b1-3)GlcNAc(b1-2)Man(a1-3)[GlcNAc(b1-4)][Neu5Ac(a2-3)Gal(b1-3)GlcNAc(b1-2)Man(a1-6)]Man(b1-4)GlcNAc(b1-4)GlcNAc
Method in brief: as §1

[15] = target: Neu5Ac(a2-3)Gal(b1-3)GlcNAc(b1-3)Gal(b1-3)GlcNAc
Method in brief: as §1

[16] = target: Neu5Ac(a2-3)Gal(b1-3)[Fuc(a1-4)]GlcNAc(b1-3)Gal(b1-4)[Fuc(a1-3)]GlcNAc
Method in brief: as §1

[17] = target: Neu5Ac(a2-3)Gal(b1-3)[Neu5Ac(a2-6)]GlcNAc(b1-3)[Fuc(a1-3)[Gal(b1-4)]GlcNAc(b1-6)]Gal(b1-4)Glc
Method in brief: as §1

[18] = target: Neu5Ac(a2-3)Gal(b1-3)]Neu5Ac(a2-3)Gal(b1-4)]GlcNAc
Method in brief: as §1

[19] = target: Neu5Ac(a2-3)Gal(b1-4)GlcNAc(b1-2)Man(a1-3)[GlcNAc(b1-4)][Neu5Ac(a2-3)Gal(b1-4)GlcNAc(b1-2)Man(a1-6)]Man(b1-4)GlcNAc(b1-4)GlcNAc
Method in brief: as §1

[20] = target: Neu5Ac(a2-3)Gal(b1-4)GlcNAc(b1-2)[Neu5Ac(a2-3)Gal(b1-4)GlcNAc(b1-6)]Man(a1-6)[Neu5Ac(a2-3)Gal(b1-4)GlcNAc(b1-2)Man(a1-3)]Man(b1-4)GlcNAc(b1-4)GlcNAc
Method in brief: as §1

[21] = target: Neu5Ac(a2-3)Gal(b1-4)GlcNAc(b1-6)[Neu5Ac(a2-3)Gal(b1-3)]GalNAc
Method in brief: as §1

[22] = target: Neu5Ac(a2-3)Gal(b1-4)[Fuc(a1-3)]GlcNAc(b1-2)Man
Method in brief: as §1

[23] = target: Neu5Ac(a2-3)GalNAc
Method in brief: as §1

[24] = target: Neu5Ac(a2-6)Gal(b1-4)GlcNAc(b1-2)Man(a1-3)[Man(a1-6)]Man(b1-4)GlcNAc(b1-4)GlcNAc
Method in brief: as §1

[25] = target: Neu5Ac(a2-6)Gal(b1-4)GlcNAc(b1-2)Man(a1-6)[GlcNAc(b1-2)Man(a1-3)]Man(b1-4)GlcNAc(b1-4)GlcNAc
Method in brief: as §1

[26] = target: Neu5Ac(a2-6)Gal(b1-4)GlcNAc(b1-3)Gal(b1-4)GlcNAc(b1-6)[Gal(b1-3)]GalNAc
Method in brief: as §1

[27] = target: Neu5Ac(a2-6)Gal(b1-4)GlcNAc(b1-6)GalNAc
Method in brief: as §1

[28] = target: Neu5Ac(a2-6)Gal(b1-4)GlcNAc(b1-6)[Gal(b1-3)]GalNAc
Method in brief: as §1

[29] = target: Neu5Ac(a2-8)Neu5Ac
Method in brief: as §1

[30] = target: Neu5Ac(a2-8)Neu5Ac(a2-3)Gal(b1-3)GalNAc(b1-4)[Neu5Ac(a2-3)]Gal(b1-4)Glc
Method in brief: as §1

[31] = target: Neu5Gc(a2-8)Neu5Gc(a2-6)Gal(b1-4)GlcNAc
Method in brief: as §1

B1: GNL (Galanthus nivalis) (protein)
chain: MGHHHHHHHHYGTLENGHWLMVGMSIFSKDRTVELRMQDDGKLAIYYNDHCAWQSTAQQVNNAKGAVMQGDGNFCIYDKNGKATWHTNTAAPSGDSHTFVSVQDDGNLVLYKNNGATPIWSSKSNK
**Q.** With B1 as the binder, how does the “glycan array binding signal (z-score)” value [1] read?
**A.** -0.25

**Q.** And the “glycan array binding signal (z-score)” value [2]?
**A.** -0.175

**Q.** And the “glycan array binding signal (z-score)” value [3]?
**A.** 8.74

**Q.** And the “glycan array binding signal (z-score)” value [4]?
**A.** -0.284

**Q.** And the “glycan array binding signal (z-score)” value [5]?
**A.** -0.226

**Q.** And the “glycan array binding signal (z-score)” value [6]?
**A.** 0.679

**Q.** What about the “glycan array binding signal (z-score)” value [7] of the same binder?
**A.** -0.013

**Q.** And the “glycan array binding signal (z-score)” value [8]?
**A.** -0.255

**Q.** What about the “glycan array binding signal (z-score)” value [9] of the same binder?
**A.** -0.24

**Q.** And the “glycan array binding signal (z-score)” value [10]?
**A.** -0.28

**Q.** What about the “glycan array binding signal (z-score)” value [11] of the same binder?
**A.** -0.18

**Q.** What about the “glycan array binding signal (z-score)” value [12] of the same binder?
**A.** -0.2

**Q.** What about the “glycan array binding signal (z-score)” value [13] of the same binder?
**A.** -0.208

**Q.** And the “glycan array binding signal (z-score)” value [14]?
**A.** -0.228

**Q.** What about the “glycan array binding signal (z-score)” value [15] of the same binder?
**A.** -0.212

**Q.** And the “glycan array binding signal (z-score)” value [16]?
**A.** -0.191

**Q.** What about the “glycan array binding signal (z-score)” value [17] of the same binder?
**A.** -0.137

**Q.** And the “glycan array binding signal (z-score)” value [18]?
**A.** -0.172

**Q.** What about the “glycan array binding signal (z-score)” value [19] of the same binder?
**A.** -0.295

**Q.** And the “glycan array binding signal (z-score)” value [20]?
**A.** -0.159

**Q.** And the “glycan array binding signal (z-score)” value [21]?
**A.** -0.286

**Q.** What about the “glycan array binding signal (z-score)” value [22] of the same binder?
**A.** -0.295

**Q.** And the “glycan array binding signal (z-score)” value [23]?
**A.** -0.251

**Q.** What about the “glycan array binding signal (z-score)” value [24] of the same binder?
**A.** 5.43

**Q.** What about the “glycan array binding signal (z-score)” value [25] of the same binder?
**A.** 5.03

**Q.** And the “glycan array binding signal (z-score)” value [26]?
**A.** -0.216

**Q.** And the “glycan array binding signal (z-score)” value [27]?
**A.** -0.235

**Q.** What about the “glycan array binding signal (z-score)” value [28] of the same binder?
**A.** -0.133

**Q.** And the “glycan array binding signal (z-score)” value [29]?
**A.** -0.189

**Q.** And the “glycan array binding signal (z-score)” value [30]?
**A.** -0.285

**Q.** What about the “glycan array binding signal (z-score)” value [31] of the same binder?
**A.** -0.194
